Assay results as given in PubChem BioAssay (NCATS).
Inconclusive results are not listed. Active and inactive are the calls of the source. The call rests on the fitted dose curve; in most records, active means well fitted inhibition curve with a large enough effect; inconclusive means small, poorly fitted or top-dose-only effect; inactive means no such curve, though single readings can be large or run the other way.

The compounds below were run on Zika virus NS2B-NS3 protease (linked construct) (assay: 384 well plate NINDS Rhodamine confirmatory qHTS for Zika virus inhibitors (AID 1347164; further: nearly all actives have a fitted effect of over 65% in size)). Conditions: rhodamine-110 peptide substrate fluorescence; series mostly up to 100 µM.
Excerpt: Description: Assay Submitters (PI): Avindra Nath, Ph.D., National Institute of Neurological Disorders and Stroke (NINDS), Bethesda, MD Radhakrishnan Padmanabhan, Ph.D., Georgetown University (GU), Washington D.C. Zika Virus causes congenital defects, including microcephaly and is associated with Guillain-Barre syndrome, eningoencephalitis and myelitis in infected adult. […] Using a target-based approach, we hope to establish a screening paradigm to uncover novel, cell-active NS2B-NS3 protease (Zika Virus) specific inhibitors from NCATS' collection of small molecules using qHTS. […] Four assay panel was created to identify potential Zika Virus inhibitors. Namely, (1) GU unlinked NS2B-NS3 AMC tagged protease qHTS, (2) GU unlinked NS2B-NS3 Rhodamine tagged protease qHTS, (3) NINDS linked NS2B-NS3 AMC tagged protease qHTS, (4) NINDS linked NS2B-NS3 Rhodamine tagged protease qHTS. Active compounds are validated using a secondary assay in 384 well plate format. Early Translation Branch (ETB) National Center for Advancing Translational Sciences (NCATS), Rockville, MD National Institute of Health (NIH), Bethesda, Maryland
384-well NINDS Rhodamine Assay: The protease was diluted to 7.5 nM, 40.9 nM, or 82 nM in assay buffer and dispensed into a 96-well PCR plate (Applied Biosystems); 20 or 22 microL was transferred to a black 384-well assay plate (final protease concentration of 5 nM, 30 nM, or 60 nM, respectively). Compounds (3 microL, 1 microM - 10 mM, DMSO) were diluted and transferred to the assay plate (final concentrations ranged from 100 nM to 1 mM). Compounds were incubated with protease for ~15 minutes. The substrate, Rhodamine 110 (Ac-LKRR-Rd; Genscript), was dissolved in DMSO to a concentration of 6 mM and further diluted into assay buffer to a working concentration of 180 microM, then dispensed into a 384-well preparation plate (Eppendorf). A multichannel repeat pipettor was used to add 3 or 5 microL of substrate to the assay plate to give a final concentration of 10 microM. The plate was incubated in the dark at room temperature. After 25 minutes, the fluorescence intensity (excitation: 485 nm, emission: 538 nm) was measured and normalized to no-enzyme and no-inhibitor controls. Aprotinin39 (VWR) was used as an intraplate control.
Potency means the concentration at half of the fitted maximal effect.

| SMILES | Potency |
| --- | --- |
| COc1cccc(OC)c1-c1cc(C(=O)N[C@@H](CC(C)C)C(=O)O)nn1-c1ccnc2cc(Cl)ccc12 | inactive |
| O=C(O)CC1CCC(c2ccc(-c3ccc(Nc4ccc(C(F)(F)F)nc4)cn3)cc2)CC1 (stereo not drawn) | inactive |
| C=CC1(C)C=C2CC[C@H]3[C@@](C)(C(=O)O)CCC[C@]3(C)C2CC1 (stereo partly drawn) | 20 µM (active) |
| Cc1ccc2[nH]c(=O)c(C3=NN(C(=O)CCC(=O)O)C(c4ccc(Br)cc4)C3)c(-c3ccccc3)c2c1 (stereo not drawn) | inactive |
| Cc1cc(C)c2nc(-c3ccccn3)cc(C(=O)Nc3ccc(S(=O)(=O)Nc4onc(C)c4C)cc3)c2c1 | 3.98 µM (active) |
| COc1cc(Nc2nc3ccccc3nc2NS(=O)(=O)c2cccc(NC(=O)c3ccc(C)c(OC)c3)c2)cc(OC)c1 | inactive |
| CCOc1ccc(-c2cc(NC(=O)c3c(F)cccc3F)c(C(=O)O)s2)cc1 | 5.01 µM (active) |
| COc1cnc(-c2ccc(Cn3c(CC(C)(C)C(=O)O)c(SC(C)(C)C)c4cc(OC[C@@H]5Cc6ccccc6N5C(C)=O)ccc43)cc2)nc1 | 1.78 µM (active) |
| CC1(C)CC=C(c2cnc3ccccc3c2)c2cc(C(=O)Nc3ccc(C(=O)O)cc3)ccc21 | inactive |
| C=C1C2CCC3CC2(CC(O)C2(O)C1CC(OC1OC(CO)C(O)C(O)C1O)C2(C)C)CC3(C)O (stereo not drawn) | 0.501 µM (active) |
| COc1cc2c(c(O)c1OC/C=C(\C)CC/C=C(/C)CCC=C(C)C)CN(C(CCC(=O)O)C(=O)O)C2=O (stereo not drawn) | inactive |
| C/C=C/C=C/C=C/C(=O)O[C@@H]1[C@@H](OC)C2=C(C(=O)N(C(CCC(=O)O)C(=O)O)C2)[C@@]2(C)CCCC(C)(C)[C@H]12 (stereo partly drawn) | 15.8 µM (active) |
| O=C1NC(=O)/C(=C/c2cccc(C(F)(F)F)c2)S1 | 20 µM (active) |
| CC1(C)CC[C@]2(C(=O)O)CC[C@]3(C)C(=CCC4[C@@]5(C)CC[C@H](O[C@@H]6O[C@H](C(=O)O)[C@@H](O)[C@H](O)[C@H]6O)C(C)(C)C5CC[C@]43C)C2C1 (stereo partly drawn) | 2.24 µM (active) |
| COc1cc(Nc2ccc([N+](=O)[O-])cc2C(=O)O)cc2ccccc12 | 1.41 µM (active) |
| Cc1ccc([C@@H]2CC=C(C(=O)O)[C@H](c3ccc(C(C)(C)C)cc3)N2S(=O)(=O)c2ccc(C)cc2)cc1 | 4.47 µM (active) |
| C/C(=C\CC/C(C)=C/CC[C@]1(C)CCc2cc(O)cc(C)c2O1)CC/C=C(\C)C(=O)O | 2.51 µM (active) |
| Cc1ccccc1NC(=O)Nc1ccc(CN2C(=O)N([C@@H](CC(C)C)C(=O)N[C@@H](CC(=O)O)c3ccccc3)C(=O)C2(C)C)cc1 | inactive |
| C=C1C2CCC3C(CCC4[C@@]3(C)CCC[C@@]4(C)C(=O)O)(C2)[C@@H]1OC(=O)/C(C)=C\C (stereo partly drawn) | 8.91 µM (active) |
| O=C(Nc1ccccc1)Nc1ccc(-c2ccc(C(=O)C3CCCC3C(=O)O)cc2)cc1 (stereo not drawn) | 11.2 µM (active) |
| CC1C(O)C(O)C2C(C(=O)OCCc3ccc(O)cc3)=COC(O[C@@H]3O[C@H](CO)[C@@H](O)[C@H](O)[C@H]3O)C12 (stereo partly drawn) | 3.98 µM (active) |
| CC(C)CC(c1c(O)c(C=O)c(O)c(C=O)c1O)C1CCC(C)(O)C2CC(C(C)(C)O)CCC12C (stereo not drawn) | 15.8 µM (active) |
| CC(=O)OC12CC(C)C(OC(=O)c3ccccc3)C1/C=C(/C)C(OC(=O)c1ccccc1)CC(=O)C(C)(C)/C=C/C(C)C2=O (stereo not drawn) | 35.5 µM (active) |
